Source: PubChem BioAssay (National Center for Advancing Translational Sciences (NCATS))
SW480 rereplic: A quantitative high throughput screen for small molecules that induce DNA re-replication in SW480 colon adenocarcinoma cells; SW480 DNA re-replication, Hoechst DNA content imaging, 48 h; Potency, µM (highest dose often 46.1 µM), without a hit: top-dose re-replication activation, actives largely listed as activators; 340,000 tested, 1.8% active; further: potency means the concentration at half of the fitted maximal effect; % of control where 0% means no effect; nearly all actives have a fitted effect of over 55% in size
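Hoechst fluorescence of nuclei (405 nm excitation, 500-530 nm emission) measured by plate-scanning imager after 48 hr compound exposure at 37 C; re-replication scored as increased number of nuclei with elevated intensity.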
KB-3-1 tox: qHTS assay for MDR1-selective chemotherapeutics: Primary screen using the parental adenocarcinoma cell KB-3-1; KB-3-1 viability, CellTiter-Glo ATP luminescence, 72 h; Potency, µM (series often up to 46.1 µM), hits mostly cytotoxic; 400,000 tested, 1.4% active; further: potency means the concentration at half of the fitted maximal effect; on the % scale 0 is the no-effect control and ±100 the full control effect; nearly all actives have a fitted effect of over 60% in size
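Viability of parental KB-3-1 cells, measured by CellTiter-Glo luminescence, followed a 72 h incubation at 37 °C with pinned compounds in phenol-red-free DMEM containing 10% FBS.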
MCF10A rerep: A quantitative high throughput screen for small molecules that induce DNA re-replication in MCF 10a normal breast cells. MCF 10A DNA re-replication, Hoechst nuclear intensity, 48 h. Potency, µM (series often up to 46.1 µM), for the others: at the top dose activity, positive = re-replication, hits mostly activators. 350,000 tested, 2.9% active; further: potency means the concentration at half of the fitted maximal effect; % of control where 0% means no effect; nearly all actives have a fitted effect of over 50% in size
KB-V1 MDR tox: qHTS assay for MDR1-selective chemotherapeutics: Primary screen using the drug-selected MDR subline cells KB-V1. KB-V1 MDR cells viability, CellTiter-Glo, 72 h. Potency, µM (series often up to 46.1 µM), actives largely listed as cytotoxic. 400,000 tested, 3.4% active; further: potency means the concentration at half of the fitted maximal effect; on the % scale 0 is the no-effect control and ±100 the full control effect; nearly all actives have a fitted effect of over 60% in size
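Cytotoxicity toward P-gp-expressing KB-V1 cells was determined as loss of CellTiter-Glo luminescence after 72 h at 37 degrees C. Compounds were tested in quantitative HTS format across a concentration range, with curves fitted to normalized data.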
IL-1B inflam inh: qHTS for Inhibitors of Inflammasome Signaling: IL-1-beta AlphaLISA Primary Screen; THP-1 LPS/ATP IL-1B secretion, AlphaLISA, 16 h; active compounds read low; activity change, % at 57.5 µM; 360,000 tested, 4.7% active; AID 743279, 2014; in the data active means activity change below about -50%; inconclusive means mostly about -30% to -49%; further: on the % scale 0 is the no-effect control and ±100 the full control effect
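THP-1 cells pretreated 1 hr with compounds (up to 57.5 uM final), then stimulated with LPS (250 ng/mL final) plus ATP (1.25 mM final); secreted IL-1B measured by AlphaLISA after 16 hr, decreased signal indicating inhibition.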
Numbers without * were called inactive; i = inactive; ? = inconclusive; nt = not tested or not shown. An excerpt weighted towards active compounds, which were near 9.9% of everything screened. Unless noted, the call rests on the fitted dose curve; in most records, active means well fitted curve in the direction sought with a large enough effect; inconclusive means small, poorly fitted or top-dose-only effect, or another doubt; inactive means no such curve, though single readings can be large; an effect the other way counts as inactive or inconclusive.

SMILES	SW480 rereplic	KB-3-1 tox	MCF10A rerep	KB-V1 MDR tox	IL-1B inflam inh
CN(C(=O)COC(=O)/C=C/c1ccc2ccccc2n1)c1c(N)n(Cc2ccccc2)c(=O)[nH]c1=O	15.5%	i	?	i	-55.5*
O=S(=O)(Nc1nc(CN2CCOCC2)nc2sc3c(c12)CCCC3)c1cc(F)ccc1F	2.9%	i	2.2%	10.3µM*	29.2
CC(C)=CCC/C(C)=C/CNC(=O)C[C@H]1C[C@H](C(=O)N2CCCCC2)[C@@]2(C)c3[nH]c4cc(CCC(=O)N(C)C)ccc4c3CCN2C1=O	-24.0%	i	?	i	-67.9*
N#Cc1ccc(N2CCN(S(=O)(=O)c3ccc4c(c3)CC(=O)N4)CC2)cc1	nt	?	nt	i	nt
CC1(C)C(C=C(Cl)Cl)C1C(=O)Nc1ccc([N+](=O)[O-])cc1 (stereo unspecified)	?	?	?	?	-99.3*
COc1nc(C)ccc1-c1noc(-c2ccccn2)n1	-9.4%	i	-4.3%	11.6µM*	?
Cc1ccc(NCc2nc3ccccc3n2C)cc1	2.7%	i	-11.9%	i	14.4
COc1ccc(/C=C\C(=O)c2c(O)ccc3c(C)cc(=O)oc23)cc1OC	?	16.4µM*	?	20.6µM*	-69.8*
CC(=O)Nc1cccc(-c2nc3ccccc3s2)c1	-2.5%	i	-14.3%	i	-21.1
COc1cccc(C(=O)Nc2cccc(C(=O)OCc3cc(=O)n4nc(C5CC5)sc4n3)c2)c1	nt	i	nt	i	nt
CC(C)CCNC(=S)Nc1ccc([N+](=O)[O-])cc1	?	?	?	?	-71.4*
Cn1ncc2c(O/N=C(\N)c3ccc(C(C)(C)C)cc3)ncnc21	9.2µM*	?	18.4µM*	13µM*	-101.3*
CCc1cccc(OCC(=O)Nc2cc(Cl)ccc2-n2cncn2)c1	4.61µM*	i	?	i	3.2
CC(C)c1ccc(NC(=O)CCNS(=O)(=O)c2ccc3c(c2)oc(=O)n3C)cc1	nt	i	nt	?	nt
N#Cc1cnc(SCCc2ccccc2)nc1N	9.2%	i	9.2µM*	?	4.4
OCC1(CCOc2ccccc2)CCN(Cc2cn[nH]c2-c2ccc(F)cc2)CC1	?	i	15.8%	i	-57.1*
CC(=O)c1cc(-c2ccccc2)n(CC(=O)N2CCC(C)CC2)c1C	-9.4%	i	5.0%	5.8µM*	2.2
O=C(Nc1cc(Cl)ccc1-n1cncn1)c1cc(F)c(F)c(F)c1F	2.7%	i	4.0%	i	-93.3*
COC(=O)c1nc(-c2ccccc2)oc1N(C)C	0.7%	i	0.7%	16.4µM*	-0.9
CCC1CN(C(=O)NCc2ccc(F)cc2)c2cc(Cl)ccc2O1 (stereo unspecified)	0.4%	i	-6.2%	?	-61.8*
O=C(NC(=S)Nc1ccc(N2CCOCC2)cc1)c1cccc(Cl)c1Cl	-3.4%	i	9.0%	i	8.5
Cc1ccc(N=N/C(=C\O)C(=O)c2ccncc2)cc1	10.4%	i	?	i	-6.8
Cc1cc2ccccn2c1C(=O)c1ccc(Cl)c([N+](=O)[O-])c1	-18.1%	i	29.4%	i	-75.5*
O=C(Nc1ccc(Nc2ccccc2)cc1)c1ccc(Cl)c([N+](=O)[O-])c1	-1.2%	i	25.2%	i	-11.2
COc1ccc(N2C(=O)CS(=O)(=O)C23C(=O)N(Cc2ccc(F)cc2)c2ccc(C)cc23)cc1 (stereo unspecified)	nt	i	nt	?	nt
COc1cc(C(=O)NNC(=O)Nc2ccc([N+](=O)[O-])cc2)cc(OC)c1OC	10.4%	i	23.9%	i	47.0
C/C(=C\C(=O)c1c(O)cc(C)oc1=O)N(C)C	-5.3%	i	-0.5%	i	-5.8
Cc1ccccc1OCC(=O)Nc1ccccc1N1CCCCC1	?	?	?	14.6µM*	13.9
